Twelve compounds from PubChem BioAssay (NCI) can be followed below.

Among the test systems are DU-145 prostate; MALME-3M melanoma; MDA-MB-231 breast; RXF 393 renal; SF-268 CNS; SF-295 CNS; SF-539 CNS; UACC-257 melanoma; M14 melanoma.
Assay in all cases: NCI-60 one-dose screen, 48 h (100 = growth as untreated, 0 = no growth, -100 = all killed)
Common to all, as to details: 10 µM unless noted

Each structure is given as a SMILES string. About 83,000 compounds went through this panel and 20% of them were active in at least one assay; those are over-represented in the sample as a whole.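 Method: cells in 96-well plates; compound added at one concentration; 48 h incubation; percent growth measured; values under 10 scored active.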 Values without a mark were called inactive. The source made the active and inactive calls.

Take `OC(c1ccc(F)c(C(F)(F)F)c1)c1cnccc1NC1CCCCC1` (stereo not drawn): the growth was 90.2% in the test on DU-145 prostate; 71.8% in the test with MALME-3M melanoma; 55.2% in the test on MDA-MB-231 breast; 68.6% in the test with RXF 393 renal; 79.6% with SF-268 CNS; 74.1% in the test on SF-295 CNS. In addition, the growth in the test on SF-539 CNS is 85.4%; with UACC-257 melanoma, 87.4%; in the test with M14 melanoma, 77.8%.

As to `C#Cc1cccc(NC(=O)Nc2cccc(NC(=O)CCl)c2)c1`, the growth in the test on DU-145 prostate was 44.4% [8.25 µM]; with MALME-3M melanoma, -50.2% [8.25 µM] (active); in the test on MDA-MB-231 breast, -61% [8.25 µM] (active); with RXF 393 renal, -48.7% [8.25 µM] (active); in the test on SF-268 CNS, -2.2% [8.25 µM] (active); with SF-295 CNS, 45% [8.25 µM]. Besides, the values for the growth with SF-539 CNS, in the test on UACC-257 melanoma and in the test with M14 melanoma were -95.2% [8.25 µM] (active), 48.7% [8.25 µM] and 6.26% [8.25 µM] (active), respectively.

As for `COc1cc(/C=C\c2cc(OC)c(OC)c(OC)c2)cc(N)c1OC`, the growth with DU-145 prostate is 110%; with MALME-3M melanoma, 77.9%; in the test with MDA-MB-231 breast it was 88.6%; in the test with RXF 393 renal, 105%; in the test on SF-268 CNS, 93.3%; in the test with SF-295 CNS, 73.7%. Also, the figures for the growth in the test on SF-539 CNS, with UACC-257 melanoma and with M14 melanoma were 84.3%, 87.5% and 66.1%, respectively.

With `CCCCN1C=CCN(CCCC)C1`, the growth was 71.8% with DU-145 prostate; -22.1% (active) in the test with MALME-3M melanoma; 75.2% in the test with MDA-MB-231 breast; 113% with RXF 393 renal; 58% in the test on SF-268 CNS; 55.6% in the test on SF-295 CNS. The growth is 78.6% in the test with SF-539 CNS, 10.8% in the test with UACC-257 melanoma and 46% in the test with M14 melanoma.

On to `COc1cc(/C=C\c2cc(OC)c(OC)c(OC)c2)cc(NC(=O)/C=C/c2cc(OC)c(OC)c(OC)c2)c1OC`, for which the growth in the test with DU-145 prostate was 78%; in the test with MALME-3M melanoma, 48.7%; with MDA-MB-231 breast it was 51.3%; in the test on RXF 393 renal it was 28.7%; in the test with SF-268 CNS, 72.6%; in the test with SF-295 CNS, 32.6%. Also, the results for the growth in the test with SF-539 CNS, with UACC-257 melanoma and with M14 melanoma were 56.4%, 68.4% and 37.9%, respectively.

For the compound `COc1ccc(C(=O)Cn2c(C(=O)c3ccccc3)nc3ccccc32)cc1`, the growth was 36.7% in the test with DU-145 prostate; 46.6% with MALME-3M melanoma; 37.6% in the test with MDA-MB-231 breast; 13.1% in the test with RXF 393 renal; 52.9% in the test with SF-268 CNS; 12.2% in the test with SF-295 CNS. In addition, the growth with SF-539 CNS is 15.1%; with UACC-257 melanoma, 54.3%; with M14 melanoma, 6.97% (active).

For the compound `CC(=O)OC[C@]12CC[C@@H](C(=O)CBr)[C@@H]1[C@H]1CC[C@@H]3[C@@]4(C)CC[C@H](OC(C)=O)C(C)(C)[C@@H]4CC[C@@]3(C)[C@]1(C)CC2`, the growth in the test with DU-145 prostate was 100%; with MALME-3M melanoma, 89.2%; with MDA-MB-231 breast it was 110%; with RXF 393 renal it was 99.7%; in the test on SF-268 CNS, 89.9%; in the test with SF-295 CNS, 106%. The results for the growth in the test with SF-539 CNS, in the test on UACC-257 melanoma and in the test on M14 melanoma were 91.7%, 108% and 87.2%, respectively.

For the compound `N#C/C(=C\c1c(-c2ccccc2)[nH]c2ccccc12)C(=O)c1ccc(Cl)cc1`, the growth in the test with DU-145 prostate is 28.3%; in the test with MALME-3M melanoma, 37.2%; with MDA-MB-231 breast it was 49.9%; in the test on RXF 393 renal, 29.2%; in the test with SF-268 CNS, 51.4%; in the test with SF-295 CNS, 32.1%. For the same compound, the growth in the test with SF-539 CNS was -39.7% (active); in the test on UACC-257 melanoma it was 68.2%; in the test on M14 melanoma, 41%.

Regarding `COc1ccc(C(=O)CC#N)cc1`, the growth is 107% in the test with DU-145 prostate; 123% in the test on MALME-3M melanoma; 96.8% in the test with MDA-MB-231 breast; 106% with RXF 393 renal; 107% in the test with SF-268 CNS; 131% in the test on SF-295 CNS. Also, the growth was 121% with SF-539 CNS, 102% in the test with UACC-257 melanoma and 110% in the test on M14 melanoma.

As for `Cn1cc(-c2csc(-c3c[nH]c4ccccc34)n2)c2ccnc(Cl)c21`, the growth in the test with DU-145 prostate is 47.2%; in the test with MALME-3M melanoma it was 139%; in the test on MDA-MB-231 breast, 70.1%; in the test on RXF 393 renal, 43.5%; in the test on SF-268 CNS, 102%; in the test with SF-295 CNS it was 93.2%. In addition, the growth in the test with SF-539 CNS was 56.2%; in the test on UACC-257 melanoma, 32.2%; with M14 melanoma, 43.3%.

With `COC(=O)C(CC=O)C(=O)C(=O)Nc1cccc(C(F)(F)F)c1` (stereo not drawn), the growth in the test with DU-145 prostate was 110%; in the test on MALME-3M melanoma, 113%; in the test with MDA-MB-231 breast, 90.2%; in the test with RXF 393 renal, 103%; in the test with SF-268 CNS, 95%; in the test on SF-295 CNS, 110%. For the same compound, the figures for the growth with SF-539 CNS, with UACC-257 melanoma and in the test with M14 melanoma were 99.9%, 66.5% and 106%, respectively.

Turning to `COc1ccc(-c2cnc3c(-c4cccc5ncccc45)cnn3c2)cc1`, the growth in the test with DU-145 prostate was 58.1%; with MALME-3M melanoma, 15%; in the test on MDA-MB-231 breast it was -1.88% (active); in the test on RXF 393 renal it was 26.7%; in the test with SF-268 CNS, 19%; in the test on SF-295 CNS, 32.2%. The growth in the test on SF-539 CNS was 30.8%; with UACC-257 melanoma it was 51.3%; in the test with M14 melanoma, 76.8%.
